# Source: PubChem
# UBC13 polyUb = blocks human UBC13 polyubiquitin chain formation | TR-FRET | P61088 | inhibition, % at 20 µM | 330,000 tested, 0.47% active; in the data active = inhibition above about 45%, passing the limit was not always enough; inconclusive = no clear call, values can overlap the other calls
# Target sequence (P61088 whole entry, looked up): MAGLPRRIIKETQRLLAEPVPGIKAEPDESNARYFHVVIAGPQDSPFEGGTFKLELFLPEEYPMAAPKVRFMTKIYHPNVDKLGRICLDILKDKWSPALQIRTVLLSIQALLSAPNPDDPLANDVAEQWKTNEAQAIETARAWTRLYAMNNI
# Neddyl block = inhibitors of human cullin neddylation. TR-FRET cullin neddylation, biochemical. calls only at 25 µM. 360,000 tested, 0.58% active. AID 651699; in the data active = inhibition above about 36%
# MBD2 DNA inh = inhibitors of human MBD2 binding to methylated oligonucleotide. Q9UBB5. TR-FRET. inhibition, % at 4.4 µM. 370,000 tested, 0.31% active. AID 686964; in the data active = inhibition above about 13%
# UHRF1 MBD2 ctr = human UHRF1 methylated DNA binding inhibitors | Q96T88 | UHRF1 binding to methylated oligo, TR-FRET | inhibition, % at 4.4 µM | 370,000 tested, 0.75% active | AID 687016; in the data active = inhibition above about 21%;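 also: UHRF1 SRA domain binding a hemimethylated CpG hairpin DNA probe; 0% = median of test compound wells and 100% = reference inhibitor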
# Casp3 counter = caspase-3 inhibition (UBC13 counter-screen); 1,400 tested, 4% active; inhibition, % at 20 µM; AID 488856; shares compounds with UBC13 polyUb; Recombinant caspase-3, Caspase-Glo 3/7 luminescence, 60 min;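 active = mean inhibition across replicates above about 26%, limit read from the data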;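 also: plate controls were DMSO with caspase-3 for no effect and DMSO wells lacking enzyme for full effect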
# Target sequence (P42574 whole entry, looked up): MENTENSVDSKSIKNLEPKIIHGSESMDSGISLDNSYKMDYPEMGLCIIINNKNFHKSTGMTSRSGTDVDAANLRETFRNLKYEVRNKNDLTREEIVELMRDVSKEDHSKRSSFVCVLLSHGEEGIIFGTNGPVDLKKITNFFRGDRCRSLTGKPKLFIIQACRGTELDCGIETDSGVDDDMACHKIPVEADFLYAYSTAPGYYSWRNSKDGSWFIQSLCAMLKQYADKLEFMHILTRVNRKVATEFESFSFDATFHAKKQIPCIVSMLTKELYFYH
# UBC13 conf = human UBC13 polyubiquitin inhibition, confirmed. shares compounds with UBC13 polyUb. inhibition, % at 10 µM. 1,400 tested, 68% active. UBC13 polyubiquitination, TR-FRET, biochemical; in the data active = inhibition above about 45%; inconclusive = no clear call, values can overlap the other calls
# An asterisk follows results filed as active; i = inactive; ? = inconclusive; . = not tested or not shown. Hits are enriched below; roughly 1.8% of the tested compounds scored in any of these assays.
SMILES,UBC13 polyUb,Neddyl block,MBD2 DNA inh,UHRF1 MBD2 ctr,Casp3 counter,UBC13 conf
CN(C)CCOC(=O)c1ccc2[nH]c3c(c2c1)CSCC3,62.2*,i,-1.1,-1.5,-2.5,52.7*
CNC[C@H](Cc1ccccc1)NC[C@@H](Cc1cccc2ccccc12)NCCc1ccc(C)cc1,95.5*,i,7.6,0.1,-3.2,90.0*
C#CCOCCOCCOCCNc1nc(N2CCN(C(=O)CCCCCCCCCCNC(=O)[C@H](CCCCN)n3cc(C)nn3)CC2)nc(N2CCN(C(=O)CCCCCCCCCCNC(=O)[C@H](CCCN=C(N)N)n3cc(C[C@@H](C)CC)nn3)CC2)n1,122.6*,.,.,.,-3.2,127.3*
Cc1cc2nc(NCCCO)n(CC(=O)c3cc(C(C)(C)C)c(O)c(C(C)(C)C)c3)c2cc1C,70.3*,i,1.8,-2.0,1.2,48.6*
CC1(C)NC(=O)N(CC(O)COc2ccc(-c3ccc(C#N)cc3)cc2)C1=O (centres undefined),0.3,.,-0.6,-1.5,.,.
Cc1c(CCC(=O)N2CCC[C@H]2C(=O)O)c(=O)oc2c(C)c3oc4c(c3cc12)CCCC4,-5.8,.,10.2,2.6,.,.
Cc1ccc(-n2c(SCC(=O)N/N=C/c3ccc(C)s3)nnc2-c2ccccc2)cc1,-0.9,i,-1.3,-5.1,.,.
O=C(NCCc1nc2ccccc2[nH]1)c1ccco1,1.3,i,1.9,-1.4,.,.
Cc1cn([C@@H](CCCCNC(=O)OC(C)(C)C)C(=O)NCCCCCCCCCCC(=O)N2CCN(C(=O)OC(C)(C)C)CC2)nn1,14.4,i,.,.,.,.
CCOC(=O)N1CCC(NC(=O)CSCc2nc(-c3ccccc3Cl)oc2C)CC1,-2.8,i,0.2,-0.4,.,.
CCN1CCN(Cc2ccc(NC(=O)c3cc(NC(=O)c4cncc(-c5ccc(C#N)cc5)c4)cc(OC)c3)cc2C(F)(F)F)CC1,117.9*,i,3.6,-1.3,0.4,126.0*
C[C@H]1CN([C@@H](C)CO)S(=O)(=O)c2ccc(C#CC3CC3)cc2O[C@@H]1CN(C)S(C)(=O)=O,.,i,-3.8,1.6,.,.
O=C1c2cccc3cccc(c23)N1Cc1cccc(F)c1,76.4*,.,0.8,2.9,-1.7,90.2*
CCCCN(C)CCNC(=O)c1ccc(Cn2c(=S)[nH]c3ccc(Br)cc3c2=O)cc1,48.3*,i,-2.8,-4.8,33.5*,48.2*
C[C@@H](NC(=O)C[C@@H]1C[C@@H]2c3cc(NS(=O)(=O)c4ccc(F)cc4)ccc3O[C@@H]2[C@@H](CO)O1)c1ccccc1,.,i,-0.2,1.8,.,.
C#CCOCCOCCOCCNc1nc(N2CCN(C(=O)CCCCCCCCCCNC(=O)[C@H](CCCCN)n3cc(C[C@@H](C)CC)nn3)CC2)nc(N2CCN(C(=O)CCCCCCCCCCNC(=O)[C@H](CCCN=C(N)N)n3cc(C[C@@H](C)CC)nn3)CC2)n1,125.0*,i,.,.,-0.7,124.6*
CC#CCN1c2ccccc2[C@]23C[C@@H](C(=O)OC)N(C(=O)NC(C)(C)C)C2=NC(C(=O)OC)=C(C(=O)OC)[C@H]13,-7.6,i,0.2,-1.3,.,.
O=C(NN1C(=O)CSC1=S)C(=O)NN1C(=O)CSC1=S,46.8*,i,3.6,19.2,8.4,29.2
CC[C@H](C)[C@@H](NC(=O)O[C@@H]1C(=O)c2cc(OC)ccc2O[C@H]1c1ccc(OC)c(Br)c1)C(=O)OC,46.4*,i,.,.,1.8,?
CCCC(C(=O)NC(C)(C)C)N(CC1CCCO1)C(=O)c1snc(C(N)=O)c1N (centres undefined),50.9*,i,-5.6,-0.7,1.2,52.2*
O=C(COC(=O)c1cccc2ccccc12)NCC1CCCO1 (centres undefined),8.5,i,-5.0,0.2,.,.
Cc1cccc(Nc2ncnc3onc(-c4ccc(F)cc4)c23)c1C,4.2,i,-5.4,-1.0,.,.
COc1ccc2cc1Oc1ccc(cc1)C[C@H]1c3c(cc(OC)c4c3Oc3c(ccc5c3[C@H](C2)N(C)CC5)O4)CCN1C,79.9*,i,.,.,-0.5,77.5*
Cc1ccc(NC2=CC(=O)CC(c3ccccc3)C2)cc1 (centres undefined),45.0*,i,-4.0,0.4,-2.5,-0.5
